The results in this text go back to the OligoGym collection.
Further: reference of the scale not given here.

One assay has as its target PTPN7. In words: pooled miR-30 sensor sort-seq; sequence = guide strand. The settings on record: shRNA.
Sequence TCTTGCCACACCATCTCCCAGA came in with a sensor-assay potency score (higher = more potent) of -0.679.

In turn, TTTGTCTGTCATAAATGCCAGC displayed a sensor-assay potency score (higher = more potent) of -0.867. Sequence TAGAACAGGAAACTGAAGCTCA yielded a sensor-assay potency score (higher = more potent) of 0.0685.

A further assay addresses PTPRT. Described as above. The settings on record: shRNA.
Sequence TTGAGTCGCAATGTAGTGCCGA showed a sensor-assay potency score (higher = more potent) of -0.352. For the sequence TAATCGAACACCAGCCTCCAGA, the sensor-assay potency score (higher = more potent) was -0.958. TTGGTCTTGATCTTGAGCCTAT displayed a sensor-assay potency score (higher = more potent) of -0.529.

As for TATTGTAGTAGAGAGAACGGAA, the sensor-assay potency score (higher = more potent) was -0.217. The same measure, in the same setting: to TAGTTGATCTCGTAGAGCGTGA belongs -0.257. Sequence TTTGTGACCATGACGATGCTGG displayed a sensor-assay potency score (higher = more potent) of 0.113. TATCTGATATTCATTGACCTGA came in with a sensor-assay potency score (higher = more potent) of -0.134. TAGATTTTTTAACACAGCCATG returned a sensor-assay potency score (higher = more potent) of -1.72. On the same count and under the same terms, the same measure for TTTGCTTTGAGGCACTTCCTTT: -1.11; for TATCTTGTTTGTCTCTTCCAAA: -1.13. In turn, TAAGTCATCTGCATCCTCGGTT had a sensor-assay potency score (higher = more potent) of 0.728. Turning to TAGTGTAGAGAATCGAGGCTGG, the sensor-assay potency score (higher = more potent) was determined as 0.97.

In a further assay the target is PXDN. The assay is described as above. The settings on record: shRNA.
Sequence TTGTAGTGGTAACTTGTTCCGT gave a sensor-assay potency score (higher = more potent) of -0.383. In turn, TTGAGGTCGACCATCAAGCCAT displayed a sensor-assay potency score (higher = more potent) of -0.562. Same read-out and setting: the same measure for TTGAGTTTATAGCTCTGTCAAC: -1.24; for TTCTATCTGATTAAAGTGCAGG: -0.41; for TTCACAGTTCAGCTCTTCCGGG: -0.633. In turn, TGTAGTGGTAACTTGTTCCGTT returned a sensor-assay potency score (higher = more potent) of 0.669. Consider TTTTCCACTTTCTGTCACCTGA, for which the sensor-assay potency score (higher = more potent) came out at 0.0535.

Regarding TTCCAGAACAAACTCTCTGAAG, the sensor-assay potency score (higher = more potent) was -1.36. TTCAGCTTGAGCAGCTCCGTGG displayed a sensor-assay potency score (higher = more potent) of -0.881. Same read-out and setting: the same measure for TATAGCTCTGTCAACAGTCGCA: -0.0838; for TATCTGATTAAAGTGCAGGTAT: -0.445.

Another assay deals with PXN. The assay is described as above. The settings on record: shRNA.
In turn, TACAGCGTTCAGTTCCAGCAGC had a sensor-assay potency score (higher = more potent) of -0.582.

In turn, TTGCAGTAGTAGCAGCGCGGGG yielded a sensor-assay potency score (higher = more potent) of -1.51.

TTGTTGAGCTGCTTGAGGCAGA: the sensor-assay potency score (higher = more potent) was -0.264. TTGAGTTGGCCTCATCTGCAGG came in with a sensor-assay potency score (higher = more potent) of -0.889. Regarding TTCAGTTCCAGCAGCAGGCGGT, the sensor-assay potency score (higher = more potent) is -0.708. The sequence TAGTTCTCCAGGATGGCCCGGG returned a sensor-assay potency score (higher = more potent) of -0.505. TAGAAATCTATCAAAGTCGGTA yielded a sensor-assay potency score (higher = more potent) of 0.0963. Sequence TTTCACAGTAGGGCTGTCCATC displayed a sensor-assay potency score (higher = more potent) of -0.695. The sequence TAGGCTTCTCTTTCGTCAGGGG came in with a sensor-assay potency score (higher = more potent) of 0.384.

Take TTCTCGTGGAACCCTTCGGGAC: the sensor-assay potency score (higher = more potent) is -1.59. On to AACATGTCGAAGTAGTCCTTGC, for which the sensor-assay potency score (higher = more potent) is -0.89. Still for that read-out and setting: to TCGTGCTCGAAGAAGCTGCCGT belongs -0.594.
